# Measured values published in PMC11006913.
# Residue numbers refer to the chain shown, from its start.
# Columns and labels:
# Assay in all cases: PBM; 200 nM protein, PBS
# Details in all cases: dsDNA, one strand shown
# [1] = biological target: NKX2-5 (Homo sapiens, UniProt P52952 125-210, R139K)
# [2] = biological target: HOXA4 (Homo sapiens, UniProt Q00056 201-287, W262R)
# [3] = biological target: PRRX1 (Homo sapiens, UniProt P54821 80-166, F113S)
# [4] = biological target: HOXA4 (Homo sapiens, UniProt Q00056 201-287, R217L)
# Chain of HOXA4 (Homo sapiens, UniProt Q00056 201-287, R217L) (Q00056 201-287 R217L): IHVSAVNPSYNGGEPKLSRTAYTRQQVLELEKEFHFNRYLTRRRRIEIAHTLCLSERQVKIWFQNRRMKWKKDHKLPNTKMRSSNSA
# [5] = biological target: T1, NKX2-6 (Homo sapiens, UniProt A6NCS4 118-204)
# T1 sequence: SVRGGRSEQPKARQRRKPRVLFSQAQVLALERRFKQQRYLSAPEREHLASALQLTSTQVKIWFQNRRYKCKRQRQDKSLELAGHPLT
# [6] = biological target: HOXA4 (Homo sapiens, UniProt Q00056 201-287)
# Chain of HOXA4 (Homo sapiens, UniProt Q00056 201-287) (Q00056 201-287): as the sequence (Q00056 201-287 R217L) above, with L17R counted along it
# [7] = biological target: T2, NKX2-6 (Homo sapiens, UniProt A6NCS4 118-204, F151L)
# T2 sequence: T1 sequence with F34L
# [8] = biological target: HOXA4 (Homo sapiens, UniProt Q00056 201-287, W262F)
# Chain of HOXA4 (Homo sapiens, UniProt Q00056 201-287, W262F) (Q00056 201-287 W262F): as the sequence (Q00056 201-287 R217L) above, with L17R, W62F counted along it
# [9] = biological target: PRRX1 (Homo sapiens, UniProt P54821 80-166)
# Chain of PRRX1 (Homo sapiens, UniProt P54821 80-166) (P54821 80-166): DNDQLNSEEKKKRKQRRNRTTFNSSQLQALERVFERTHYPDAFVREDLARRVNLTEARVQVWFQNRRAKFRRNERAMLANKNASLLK
# [10] = biological target: NKX2-5 (Homo sapiens, UniProt P52952 125-210)
# Chain of NKX2-5 (Homo sapiens, UniProt P52952 125-210) (P52952 125-210): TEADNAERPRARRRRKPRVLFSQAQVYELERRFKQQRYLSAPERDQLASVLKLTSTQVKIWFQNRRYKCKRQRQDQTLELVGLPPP
# [11] = biological target: T3, SIX6 (Homo sapiens, UniProt O95475 114-200, L167I)
# T3 sequence: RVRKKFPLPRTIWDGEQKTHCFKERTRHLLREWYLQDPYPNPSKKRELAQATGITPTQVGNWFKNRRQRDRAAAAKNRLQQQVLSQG
# [12] = biological target: T4, SIX6 (Homo sapiens, UniProt O95475 114-200, L143V)
# T4 sequence: T3 sequence with L30V, I54L
# [13] = biological target: T5, SIX6 (Homo sapiens, UniProt O95475 114-200, H141N)
# T5 sequence: T3 sequence with H28N, I54L
# [14] = biological target: T6, SIX6 (Homo sapiens, UniProt O95475 114-200, T165P)
# T6 sequence: T3 sequence with T52P, I54L
# [15] = biological target: T7, SIX6 (Homo sapiens, UniProt O95475 114-200, L167M)
# T7 sequence: T3 sequence with I54M
# [16] = biological target: T8, SIX6 (Homo sapiens, UniProt O95475 114-200, L143M)
# T8 sequence: T3 sequence with L30M, I54L
# [17] = biological target: T9, SIX6 (Homo sapiens, UniProt O95475 114-200, L143I)
# T9 sequence: T3 sequence with L30I, I54L
# [18] = biological target: T10, SIX6 (Homo sapiens, UniProt O95475 114-200, T165G)
# T10 sequence: T3 sequence with T52G, I54L
# [19] = biological target: T11, SIX6 (Homo sapiens, UniProt O95475 114-200, T139Q)
# T11 sequence: T3 sequence with T26Q, I54L
# [20] = biological target: ALX3 (Homo sapiens, UniProt O95076 139-225, N203Q)
# Chain of ALX3 (Homo sapiens, UniProt O95076 139-225, N203Q) (O95076 139-225 N203Q): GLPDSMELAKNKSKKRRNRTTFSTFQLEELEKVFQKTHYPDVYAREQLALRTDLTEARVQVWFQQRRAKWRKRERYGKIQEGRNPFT
# [21] = biological target: T12, SIX6 (Homo sapiens, UniProt O95475 114-200, T165A)
# T12 sequence: T3 sequence with T52A, I54L
# [22] = biological target: T13, SIX6 (Homo sapiens, UniProt O95475 114-200, L167V)
# T13 sequence: T3 sequence with I54V
# [23] = biological target: ALX3 (Homo sapiens, UniProt O95076 139-225)
# Chain of ALX3 (Homo sapiens, UniProt O95076 139-225) (O95076 139-225): as the sequence (O95076 139-225 N203Q) above, with Q65N counted along it
# [24] = biological target: T14, SIX6 (Homo sapiens, UniProt O95475 114-200)
# T14 sequence: T3 sequence with I54L
# [25] = biological target: ALX3 (Homo sapiens, UniProt O95076 139-225, L168Q)
# Chain of ALX3 (Homo sapiens, UniProt O95076 139-225, L168Q) (O95076 139-225 L168Q): as the sequence (O95076 139-225 N203Q) above, with L30Q, Q65N counted along it
# [26] = biological target: T15, SIX6 (Homo sapiens, UniProt O95475 114-200, T165I)
# T15 sequence: T3 sequence with T52I, I54L
# [27] = biological target: ALX3 (Homo sapiens, UniProt O95076 139-225, L168V)
# Chain of ALX3 (Homo sapiens, UniProt O95076 139-225, L168V) (O95076 139-225 L168V): as the sequence (O95076 139-225 N203Q) above, with L30V, Q65N counted along it
# [28] = biological target: ALX3 (Homo sapiens, UniProt O95076 139-225, N203S)
# Chain of ALX3 (Homo sapiens, UniProt O95076 139-225, N203S) (O95076 139-225 N203S): as the sequence (O95076 139-225 N203Q) above, with Q65S counted along it
# [29] = biological target: T16, PAX4 (Homo sapiens, UniProt O43316 9-242, R200K)
# T16 sequence: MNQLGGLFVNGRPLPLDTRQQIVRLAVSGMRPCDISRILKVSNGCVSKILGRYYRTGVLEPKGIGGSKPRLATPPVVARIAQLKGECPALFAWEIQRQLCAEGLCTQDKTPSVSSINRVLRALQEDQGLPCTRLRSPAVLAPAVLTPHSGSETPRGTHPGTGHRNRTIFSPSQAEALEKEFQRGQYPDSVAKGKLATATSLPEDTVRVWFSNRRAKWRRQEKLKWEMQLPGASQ
# [30] = biological target: T17, PAX4 (Homo sapiens, UniProt O43316 9-242)
# T17 sequence: T16 sequence with K192R
# [31] = biological target: T18, PAX4 (Homo sapiens, UniProt O43316 9-242, R200Q)
# T18 sequence: T16 sequence with K192Q
# [32] = biological target: T19, PAX4 (Homo sapiens, UniProt O43316 9-242, F177V)
# T19 sequence: T16 sequence with F169V, K192R
# [33] = biological target: T20, PAX4 (Homo sapiens, UniProt O43316 9-242, F177Y)
# T20 sequence: T16 sequence with F169Y, K192R
# [34] = biological target: T21, PAX4 (Homo sapiens, UniProt O43316 9-242, R227W)
# T21 sequence: T16 sequence with K192R, R219W
# [35] = biological target: HOXA7 (Homo sapiens, UniProt P31268 116-202)
# Chain of HOXA7 (Homo sapiens, UniProt P31268 116-202) (P31268 116-202): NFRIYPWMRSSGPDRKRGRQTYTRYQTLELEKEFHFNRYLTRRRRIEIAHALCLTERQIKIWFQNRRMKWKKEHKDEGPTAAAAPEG
# [36] = biological target: HOXA7 (Homo sapiens, UniProt P31268 116-202, W177C)
# Chain of HOXA7 (Homo sapiens, UniProt P31268 116-202, W177C) (P31268 116-202 W177C): as the sequence (P31268 116-202) above, with W62C counted along it
# [37] = biological target: T22, NKX2-4 (Homo sapiens, UniProt Q9H2Z4 175-261, T231S)
# T22 sequence: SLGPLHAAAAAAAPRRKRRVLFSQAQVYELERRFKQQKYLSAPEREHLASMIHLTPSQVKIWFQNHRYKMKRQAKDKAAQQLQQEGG
# [38] = biological target: T23, NKX2-6 (Homo sapiens, UniProt A6NCS4 118-204, R150C)
# T23 sequence: T1 sequence with R33C
# [39] = biological target: T24, NKX2-4 (Homo sapiens, UniProt Q9H2Z4 175-261, R246Q)
# T24 sequence: T22 sequence with S57T, R72Q
# [40] = biological target: NKX3-2 (Homo sapiens, UniProt P78367 192-278, P234S)
# Chain of NKX3-2 (Homo sapiens, UniProt P78367 192-278, P234S) (P78367 192-278 P234S): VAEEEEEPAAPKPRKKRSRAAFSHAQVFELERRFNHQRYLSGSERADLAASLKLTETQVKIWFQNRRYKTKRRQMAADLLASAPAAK
# [41] = biological target: NKX3-2 (Homo sapiens, UniProt P78367 192-278)
# Chain of NKX3-2 (Homo sapiens, UniProt P78367 192-278) (P78367 192-278): as the sequence (P78367 192-278 P234S) above, with S43P counted along it
# [42] = biological target: HOXA2 (Homo sapiens, UniProt O43364 129-215, R185T)
# Chain of HOXA2 (Homo sapiens, UniProt O43364 129-215, R185T) (O43364 129-215 R185T): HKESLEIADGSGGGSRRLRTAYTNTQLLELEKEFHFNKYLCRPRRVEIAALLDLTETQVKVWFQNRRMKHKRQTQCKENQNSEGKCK
# [43] = biological target: HOXA2 (Homo sapiens, UniProt O43364 129-215, R185K)
# Chain of HOXA2 (Homo sapiens, UniProt O43364 129-215, R185K) (O43364 129-215 R185K): as the sequence (O43364 129-215 R185T) above, with T57K counted along it
# [44] = biological target: HOXA2 (Homo sapiens, UniProt O43364 129-215, Y150S)
# Chain of HOXA2 (Homo sapiens, UniProt O43364 129-215, Y150S) (O43364 129-215 Y150S): as the sequence (O43364 129-215 R185T) above, with Y22S, T57R counted along it
# [45] = biological target: HOXA2 (Homo sapiens, UniProt O43364 129-215)
# Chain of HOXA2 (Homo sapiens, UniProt O43364 129-215) (O43364 129-215): as the sequence (O43364 129-215 R185T) above, with T57R counted along it
# Chain of HOXA4 (Homo sapiens, UniProt Q00056 201-287, W262R) (Q00056 201-287 W262R): as the sequence (Q00056 201-287 R217L) above, with L17R, W62R counted along it
# Chain of NKX2-5 (Homo sapiens, UniProt P52952 125-210, R139K) (P52952 125-210 R139K): as the sequence (P52952 125-210) above, with R15K counted along it
# Chain of PRRX1 (Homo sapiens, UniProt P54821 80-166, F113S) (P54821 80-166 F113S): as the sequence (P54821 80-166) above, with F34S counted along it
sequence,measurement,setting,value
GTCTAGAC,binding signal,[1],"9.21 upbm affinity estimate (log intensity, higher = more binding, comparable within an allelic series)"
same,binding signal,[2],"9.98 upbm affinity estimate (log intensity, higher = more binding, comparable within an allelic series)"
same,binding signal,[3],"9.59 upbm affinity estimate (log intensity, higher = more binding, comparable within an allelic series)"
same,binding signal,[4],"10.1 upbm affinity estimate (log intensity, higher = more binding, comparable within an allelic series)"
same,binding signal,[5],"10.1 upbm affinity estimate (log intensity, higher = more binding, comparable within an allelic series)"
same,binding signal,[6],"9.99 upbm affinity estimate (log intensity, higher = more binding, comparable within an allelic series)"
same,binding signal,[7],"9.52 upbm affinity estimate (log intensity, higher = more binding, comparable within an allelic series)"
same,binding signal,[8],"10 upbm affinity estimate (log intensity, higher = more binding, comparable within an allelic series)"
same,binding signal,[9],"9.88 upbm affinity estimate (log intensity, higher = more binding, comparable within an allelic series)"
same,binding signal,[10],"9.52 upbm affinity estimate (log intensity, higher = more binding, comparable within an allelic series)"
CCCCTGCG,binding signal,[1],"8.68 upbm affinity estimate (log intensity, higher = more binding, comparable within an allelic series)"
same,binding signal,[11],"8.92 upbm affinity estimate (log intensity, higher = more binding, comparable within an allelic series)"
same,binding signal,[12],"8.67 upbm affinity estimate (log intensity, higher = more binding, comparable within an allelic series)"
same,binding signal,[13],"8.89 upbm affinity estimate (log intensity, higher = more binding, comparable within an allelic series)"
same,binding signal,[14],"8.67 upbm affinity estimate (log intensity, higher = more binding, comparable within an allelic series)"
same,binding signal,[15],"8.87 upbm affinity estimate (log intensity, higher = more binding, comparable within an allelic series)"
same,binding signal,[16],"8.77 upbm affinity estimate (log intensity, higher = more binding, comparable within an allelic series)"
same,binding signal,[17],"8.85 upbm affinity estimate (log intensity, higher = more binding, comparable within an allelic series)"
same,binding signal,[18],"8.87 upbm affinity estimate (log intensity, higher = more binding, comparable within an allelic series)"
same,binding signal,[19],"8.92 upbm affinity estimate (log intensity, higher = more binding, comparable within an allelic series)"
same,binding signal,[20],"7.65 upbm affinity estimate (log intensity, higher = more binding, comparable within an allelic series)"
same,binding signal,[21],"8.91 upbm affinity estimate (log intensity, higher = more binding, comparable within an allelic series)"
same,binding signal,[22],"8.9 upbm affinity estimate (log intensity, higher = more binding, comparable within an allelic series)"
same,binding signal,[23],"7.85 upbm affinity estimate (log intensity, higher = more binding, comparable within an allelic series)"
same,binding signal,[24],"8.87 upbm affinity estimate (log intensity, higher = more binding, comparable within an allelic series)"
same,binding signal,[25],"7.61 upbm affinity estimate (log intensity, higher = more binding, comparable within an allelic series)"
same,binding signal,[26],"8.84 upbm affinity estimate (log intensity, higher = more binding, comparable within an allelic series)"
same,binding signal,[27],"7.71 upbm affinity estimate (log intensity, higher = more binding, comparable within an allelic series)"
same,binding signal,[28],"7.66 upbm affinity estimate (log intensity, higher = more binding, comparable within an allelic series)"
same,binding signal,[10],"8.4 upbm affinity estimate (log intensity, higher = more binding, comparable within an allelic series)"
ACGCCGGC,binding signal,[1],"8.53 upbm affinity estimate (log intensity, higher = more binding, comparable within an allelic series)"
same,binding signal,[29],"9.13 upbm affinity estimate (log intensity, higher = more binding, comparable within an allelic series)"
same,binding signal,[30],"9.3 upbm affinity estimate (log intensity, higher = more binding, comparable within an allelic series)"
same,binding signal,[31],"9.23 upbm affinity estimate (log intensity, higher = more binding, comparable within an allelic series)"
same,binding signal,[32],"9.3 upbm affinity estimate (log intensity, higher = more binding, comparable within an allelic series)"
same,binding signal,[33],"9.27 upbm affinity estimate (log intensity, higher = more binding, comparable within an allelic series)"
same,binding signal,[34],"9.27 upbm affinity estimate (log intensity, higher = more binding, comparable within an allelic series)"
same,binding signal,[10],"8.56 upbm affinity estimate (log intensity, higher = more binding, comparable within an allelic series)"
GGCAGGAC,binding signal,[1],"8.66 upbm affinity estimate (log intensity, higher = more binding, comparable within an allelic series)"
same,binding signal,[2],"9.94 upbm affinity estimate (log intensity, higher = more binding, comparable within an allelic series)"
same,binding signal,[3],"9.23 upbm affinity estimate (log intensity, higher = more binding, comparable within an allelic series)"
same,binding signal,[4],"9.72 upbm affinity estimate (log intensity, higher = more binding, comparable within an allelic series)"
same,binding signal,[6],"9.8 upbm affinity estimate (log intensity, higher = more binding, comparable within an allelic series)"
same,binding signal,[8],"9.93 upbm affinity estimate (log intensity, higher = more binding, comparable within an allelic series)"
same,binding signal,[9],"8.98 upbm affinity estimate (log intensity, higher = more binding, comparable within an allelic series)"
same,binding signal,[10],"8.83 upbm affinity estimate (log intensity, higher = more binding, comparable within an allelic series)"
ACCGTGTC,binding signal,[1],"8.73 upbm affinity estimate (log intensity, higher = more binding, comparable within an allelic series)"
same,binding signal,[35],"8.54 upbm affinity estimate (log intensity, higher = more binding, comparable within an allelic series)"
same,binding signal,[36],"8.46 upbm affinity estimate (log intensity, higher = more binding, comparable within an allelic series)"
same,binding signal,[10],"8.93 upbm affinity estimate (log intensity, higher = more binding, comparable within an allelic series)"
GACACTTA,binding signal,[1],"12.7 upbm affinity estimate (log intensity, higher = more binding, comparable within an allelic series)"
same,binding signal,[37],"12.8 upbm affinity estimate (log intensity, higher = more binding, comparable within an allelic series)"
same,binding signal,[38],"11.8 upbm affinity estimate (log intensity, higher = more binding, comparable within an allelic series)"
same,binding signal,[5],"13.6 upbm affinity estimate (log intensity, higher = more binding, comparable within an allelic series)"
same,binding signal,[39],"12.9 upbm affinity estimate (log intensity, higher = more binding, comparable within an allelic series)"
same,binding signal,[7],"11.1 upbm affinity estimate (log intensity, higher = more binding, comparable within an allelic series)"
same,binding signal,[40],"12.8 upbm affinity estimate (log intensity, higher = more binding, comparable within an allelic series)"
same,binding signal,[10],"12.6 upbm affinity estimate (log intensity, higher = more binding, comparable within an allelic series)"
same,binding signal,[41],"12.9 upbm affinity estimate (log intensity, higher = more binding, comparable within an allelic series)"
CCCCCAAC,binding signal,[1],"8.66 upbm affinity estimate (log intensity, higher = more binding, comparable within an allelic series)"
same,binding signal,[2],"9.78 upbm affinity estimate (log intensity, higher = more binding, comparable within an allelic series)"
same,binding signal,[42],"6.99 upbm affinity estimate (log intensity, higher = more binding, comparable within an allelic series)"
same,binding signal,[4],"9.67 upbm affinity estimate (log intensity, higher = more binding, comparable within an allelic series)"
same,binding signal,[43],"10.3 upbm affinity estimate (log intensity, higher = more binding, comparable within an allelic series)"
same,binding signal,[6],"9.61 upbm affinity estimate (log intensity, higher = more binding, comparable within an allelic series)"
same,binding signal,[44],"10.3 upbm affinity estimate (log intensity, higher = more binding, comparable within an allelic series)"
same,binding signal,[8],"9.75 upbm affinity estimate (log intensity, higher = more binding, comparable within an allelic series)"
same,binding signal,[45],"6.95 upbm affinity estimate (log intensity, higher = more binding, comparable within an allelic series)"
same,binding signal,[10],"8.6 upbm affinity estimate (log intensity, higher = more binding, comparable within an allelic series)"
